Columns and labels:
Details in all cases: concentration: 1 μM, replicates: in singlicate; n = 1
HASPIN = test system: T1, HASPIN
T1 construct: gene GSG2

HCK = test system: HCK
HIPK1 = test system: HIPK1
HIPK2 = test system: HIPK2
HIPK3 = test system: HIPK3
HIPK4 = test system: HIPK4
HPK1 = test system: HPK1
HUNK = test system: HUNK
ICK = test system: ICK
IGF1R = test system: IGF1R
IKK-alpha = test system: T2, IKK-alpha
T2 construct: gene CHUK

IKK-beta = test system: T3, IKK-beta
T3 construct: gene IKBKB

IKK-epsilon = test system: T4, IKK-epsilon
T4 construct: gene IKBKE

INSRR = test system: INSRR
INSR = test system: INSR
IRAK1 = test system: IRAK1
IRAK3 = test system: IRAK3
IRAK4 = test system: IRAK4
ITK = test system: ITK
[1] = test system: JAK1(JH1domain-catalytic)
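Also: KINOMEscan kinase panel screen.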

Row | SMILES | %Inh (HASPIN) [%] | %Inh (HCK) [%] | %Inh (HIPK1) [%] | %Inh (HIPK2) [%] | %Inh (HIPK3) [%] | %Inh (HIPK4) [%] | %Inh (HPK1) [%] | %Inh (HUNK) [%] | %Inh (ICK) [%] | %Inh (IGF1R) [%] | %Inh (IKK-alpha) [%] | %Inh (IKK-beta) [%] | %Inh (IKK-epsilon) [%] | %Inh (INSRR) [%] | %Inh (INSR) [%] | %Inh (IRAK1) [%] | %Inh (IRAK3) [%] | %Inh (IRAK4) [%] | %Inh (ITK) [%] | %Inh [1] [%]
1 | COC(=O)Nc1nc2cc(Oc3ccc(NC(=O)Nc4cc(C(F)(F)F)ccc4F)cn3)ccc2[nH]1.Cl.Cl [GW681170] | 47 | 15 | 0 | 0 | 0 | 91.6 | 16 | 7 | 0 | 12 | 66 | 17 | 0 | 0 | 0 | 49 | 0 | 3 | 0 | 30
2 | CN(C)S(=O)(=O)c1cc(-c2ccc3nccc(-c4cccc(S(N)(=O)=O)c4)c3c2)cnc1N [GSK1669921] | 71 | 0 | 49 | 36 | 44 | 48 | 41 | 0 | 44 | 0 | 0 | 0 | 0 | 24 | 42 | 0 | 29 | 9 | 16 | 12
3 | Cn1cc(-c2[nH]c3cc(NC(=O)[C@H](N)C4CCCCC4)cc4c3c2C=NNC4=O)cn1 | 52 | 96.9 | 88 | 80 | 80 | 89 | 65 | 0 | 0 | 0 | 15 | 10 | 73 | 4 | 0 | 77 | 20 | 93.3 | 34 | 61
4 | COc1cc(Nc2nccc(N3CCC(NC(=O)c4cc5ccccc5s4)C3)n2)cc(OC)c1OC (stereo not shown) [GSK1379760] | 19 | 0 | 9 | 0 | 0 | 9 | 90 | 0 | 0 | 13 | 0 | 0 | 6 | 4 | 5 | 18 | 85 | 4 | 5 | 8
5 | NCCCC(NC(=O)c1cc(Br)c(-c2ccnc3[nH]ccc23)s1)c1ccccc1.O=C(O)C(F)(F)F.O=C(O)C(F)(F)F (stereo not shown) [GSK1287544] | 95.7 | 0 | 39 | 14 | 62 | 82 | 62 | 0 | 23 | 2 | 48 | 58 | 0 | 1 | 0 | 94.8 | 0 | 7 | 12 | 72
6 | c1ccc(-c2n[nH]cc2Nc2ccnc3ccccc23)nc1 [GW694077] | 100 | 0 | 92.7 | 98.6 | 98.3 | 47 | 32 | 0 | 0 | 2 | 92.1 | 81 | 0 | 0 | 0 | 85 | 90.9 | 47 | 14 | 0
7 | COc1cc(Nc2nccc(-c3c(-c4cccc(NC(=O)c5c(F)cccc5F)c4)nn4ncccc34)n2)cc(OC)c1OC [GSK327238] | 0 | 96.6 | 0 | 0 | 18 | 29 | 82 | 12 | 4 | 95.8 | 0 | 0 | 23 | 93 | 64 | 0 | 74 | 0 | 5 | 17
8 | Cc1cccc(Nc2nc(N[C@H]3CCNC3)ncc2C(N)=O)c1.Cl [GSK2197149] | 54 | 82 | 21 | 8 | 30 | 0 | 88 | 0 | 0 | 2 | 35 | 12 | 13 | 0 | 16 | 21 | 1 | 76 | 21 | 0

From PMC5540273 (PLoS ONE, 2017)
